# Compound activity from PubChem.
# CASP6 VEID inh: inhibitors of human caspase-6 | P55212 | inhibition, % at 12.5 µM | AID 686996 | purified caspase-6, Z-VEID-R110 cleavage fluorescence | 350,000 tested, 0.53% active;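 active = mean inhibition across replicates at least about 35%, with every replicate also reaching that limit, limit read from the data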
# SIRT5 inh: blocks human SIRT5 desuccinylation of peptide | Q9NXA8 | Purified SirT5, succinyl-peptide AMC, trypsin-coupled fluorescence | inhibition, % at 15 µM | 330,000 tested, 1.1% active; in the data active = inhibition above about 15%
# ERAP1 inh: inhibitors of human ERAP1 aminopeptidase; Q9NZ08; recombinant ERAP1, Leu-AMC fluorescence, 60 min; inhibition, % at 10.7 µM; 340,000 tested, 0.15% active; AID 652197;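 active = mean replicate inhibition of at least 30%, or all replicates individually reaching that 30% level; inactive = mean below 30% and not every replicate reaching it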
# Target sequence (Q9NZ08 whole entry, looked up): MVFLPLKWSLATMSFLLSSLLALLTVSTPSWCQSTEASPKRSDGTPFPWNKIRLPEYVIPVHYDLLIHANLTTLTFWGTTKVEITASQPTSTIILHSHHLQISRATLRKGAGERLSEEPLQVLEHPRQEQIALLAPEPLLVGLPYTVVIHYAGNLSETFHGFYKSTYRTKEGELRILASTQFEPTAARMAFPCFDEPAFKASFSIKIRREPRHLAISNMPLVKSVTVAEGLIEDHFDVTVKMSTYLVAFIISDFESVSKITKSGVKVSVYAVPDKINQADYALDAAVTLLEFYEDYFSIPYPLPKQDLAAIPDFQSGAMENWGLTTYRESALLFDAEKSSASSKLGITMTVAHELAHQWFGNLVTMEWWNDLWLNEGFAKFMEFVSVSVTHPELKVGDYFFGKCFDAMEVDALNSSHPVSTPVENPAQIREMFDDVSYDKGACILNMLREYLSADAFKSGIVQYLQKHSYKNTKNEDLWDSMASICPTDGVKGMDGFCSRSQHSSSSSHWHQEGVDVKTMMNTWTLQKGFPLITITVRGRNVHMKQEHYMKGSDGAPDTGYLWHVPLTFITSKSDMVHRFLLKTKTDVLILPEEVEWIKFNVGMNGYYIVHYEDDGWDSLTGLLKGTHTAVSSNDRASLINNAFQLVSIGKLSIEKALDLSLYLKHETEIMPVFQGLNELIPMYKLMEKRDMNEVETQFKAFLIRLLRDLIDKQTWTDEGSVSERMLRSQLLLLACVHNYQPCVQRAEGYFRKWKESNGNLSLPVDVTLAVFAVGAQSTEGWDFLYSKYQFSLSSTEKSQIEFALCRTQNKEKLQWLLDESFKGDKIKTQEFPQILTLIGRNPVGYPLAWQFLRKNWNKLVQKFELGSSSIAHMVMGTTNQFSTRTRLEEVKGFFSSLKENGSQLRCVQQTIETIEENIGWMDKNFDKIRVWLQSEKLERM
# INS-1E GSIS act: primary screen for activators of insulin secretion dependent on glucose, INS-1E cells, GLuc reporter luminescence; AID 743287; activation, % at 16.6 µM; INS-1E GLuc reporter insulin secretion, 2-3 h; 370,000 tested, 0.61% active;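 active = lowest replicate activation of at least 40%, so every replicate reaches that level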
# FGF22 binding: binders of recombinant human FGF22 by thermal shift; Q9HCT0; AID 651658; activity (Tm shift, normalised), % at 9.99 µM; 340,000 tested, 1.5% active; SYPRO orange fluorescence; percent of sucrose octasulfate shift, DMSO zero;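 active = mean Tm shift, scaled 0 neutral to 100 positive control, at about 1.3% or above, every replicate too, limit read from the data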
# Hits are given with their value; – = inactive; · = no result given. The list is not random: actives were taken first. Their share in the collection is about 3.3%.
SMILES,CASP6 VEID inh,SIRT5 inh,ERAP1 inh,INS-1E GSIS act,FGF22 binding
O=C(O)Cn1cc(/C=C2\C(=O)NC(=O)N(Cc3ccco3)C2=O)c2ccccc21,74.5,–,–,–,–
CC(C)(C)C(=O)c1cn(Cc2ccccc2)c2ccccc12,·,–,–,–,–
Cc1ccccc1-c1nc2ccccc2c(=O)n1C,–,–,–,–,–
O=c1[nH]sc2cc(F)ccc12,–,–,31,–,–
C[C@H]1CN([C@@H](C)CO)C(=O)CCCn2cc(nn2)CO[C@@H]1CN(C)C(=O)Oc1cccc2ccccc12,–,–,–,–,–
O=C(O)[C@@H]1[C@@H](CO)[C@@H]2Cn3c(ccc(-c4cccnc4)c3=O)[C@H]1N2C(=O)Nc1cc(F)ccc1F,–,–,–,–,–
COC(=O)[C@@H]1[C@@H](CO)[C@@H]2Cn3c(ccc(-c4ccccc4)c3=O)[C@H]1N2C(=O)c1ccccc1F,·,·,·,–,·
Cc1cc(Br)cn2c(CC(=O)N3CCCCC3)c(-c3ccc(F)cc3)nc12,–,–,–,54,–
O=C1NC(=O)N(CCC2=CCCCC2)C(=O)/C1=C/c1ccc(O)cc1,–,–,–,–,–
CS(=O)(=O)N1CC2NC(C1)C2c1ccc(Br)cc1 (stereo unspecified),·,·,·,–,·
CC(CN1CCOCC1)C(C#N)(c1ccccc1)c1ccccc1 (stereo unspecified),–,·,–,–,43.0
CNC(=O)Oc1cc2c(cc1C(C)(C)C)CCC2,–,·,–,·,44
O=C(O)C[C@H]1CC[C@@H]2NC[C@H](O)COC[C@H]2O1,–,–,–,–,–
CC(C)N=C(NC(C)C)N1CC1,–,·,–,–,43
COc1ccc(C2C3C=CC(C3)C2C(=O)O)cc1 (stereo unspecified),–,·,–,·,43
O=C(NCC1=C(c2ccc3ccccc3c2)C[C@@H]2CC[C@H]1N2Cc1ccco1)c1ccc([N+](=O)[O-])cc1,–,–,–,–,–
COC(=O)[C@H]1[C@H](CO)[C@H]2Cn3c(ccc(C4=CCCCC4)c3=O)[C@@H]1N2Cc1ccccc1OC,–,–,–,–,·
c1ccc(Cc2cnc(N3CCNCC3)nc2)cc1,–,–,64,–,–
CCCNC(=O)N1[C@@H]2Cn3c(ccc(-c4cccc(C(=O)N(C)C)c4)c3=O)[C@H]1[C@@H](C(=O)O)[C@@H]2CO,–,–,–,–,–
COC(=O)[C@@H]1[C@@H](CO)[C@@H]2Cn3c(ccc(-c4ccccc4)c3=O)[C@H]1N2CCc1ccccc1,–,16.1,–,–,–
CCCCCCCCCCCCCCCC[N+](C)(C)C,–,–,42.4,·,–
O=C(Cc1ccccn1)N1CCCCN2[C@H](CO)[C@H](c3ccc(-c4ccccc4F)cc3)[C@H]2C1,–,–,–,–,–
CC1(C)CC(=O)CC(C)(C)N1O,–,·,–,·,45
C=C(C)CC1(CC)C(=O)NC(=S)NC1=O,–,·,–,·,44
CN(C(=O)Oc1cccc2ccccc12)C1C=CCC1 (stereo unspecified),–,·,–,·,43.5
SMILES,CASP6 VEID inh,SIRT5 inh,ERAP1 inh,INS-1E GSIS act,FGF22 binding
COC(=O)[C@H]1[C@H](CO)[C@H]2Cn3c(ccc(-c4ccccc4F)c3=O)[C@@H]1N2Cc1cccnc1,–,–,–,–,–
NC(=S)/N=C/c1c(O)[nH]c(=O)[nH]c1=O,–,–,–,–,42.9
COc1ccc(-n2c(C)cc(C(=O)C[N+]34CCN(CC3)CC4)c2C)cc1,–,–,–,–,43.2
CN1[C@@H]2c3cccc(=O)n3C[C@H]1[C@H](CO)[C@H]2C(=O)NCC1CC1,–,–,–,–,–
Cc1cc2c(C(C)C)c(O)c(O)c(C=O)c2c(O)c1-c1c(C)cc2c(C(C)C)c(O)c(O)c(C=O)c2c1O,–,24.8,–,·,–
C[N+](C)(C)CC#CCN1CCCC1=O,–,–,73,–,–
COC(=O)[C@H]1[C@H](CO)[C@H]2Cn3c(ccc(-c4cccc(OC)c4)c3=O)[C@@H]1N2C(=O)c1ccccc1F,–,–,–,–,–
Cc1cccc(C)c1OP(N)(=O)Oc1c(C)cccc1C,–,–,–,–,–
O=C(N/N=C/c1c(O)n(Cc2ccco2)c(=O)[nH]c1=O)c1ccccc1O,–,15.3,–,–,–
C[n+]1ccc(-c2ccncc2)cc1,–,–,31.4,–,–
Cc1ccc(NP(=O)(Oc2ccccc2)Oc2ccccc2)cc1,–,–,–,–,–
CCCCC1(CCC)C(=O)NC(=S)NC1=O,–,·,–,·,42.9
O=[N+]([O-])c1cccc(C2N3CCCN23)c1 (stereo unspecified),–,–,–,–,–
COc1cc(C(=O)NN=Cc2ccc(N(CCCl)CCCl)cc2)cc(OC)c1OC,–,·,–,·,44.0
O=C(Cc1cccs1)N1Cc2ccccc2-n2nncc2C1,41,–,–,·,–
NC(Cc1ccc(O)cc1)C(=O)NN=Cc1ccc(N(CCCl)CCCl)cc1 (stereo unspecified),–,–,–,·,–
O=C(CN1CC(c2ccccc2)CC1=O)NCc1ccc(F)cc1 (stereo unspecified),–,–,–,–,43
CCCCn1c(=O)c(C=Nc2ccc(Cl)cc2)c(O)n(Cc2ccco2)c1=O,–,–,–,–,–
CN1[C@@H]2CN(S(C)(=O)=O)C[C@H]1C2c1ccccc1 (stereo partly specified),·,·,·,–,·
C/C=C/c1ccc([C@@H]2[C@@H](CO)N3CCCCN(C(=O)Cc4ccncc4)C[C@@H]23)cc1,–,–,–,–,–
Cc1ccc(N2C(=O)NC(=O)C(CCc3ccccn3)(Cc3cccc(Cl)c3Cl)C2=O)cc1 (stereo unspecified),·,·,·,–,·
CC(=O)N1[C@@H]2Cn3c(ccc(-c4cccc(C(=O)N(C)C)c4)c3=O)[C@H]1[C@@H](C(=O)O)[C@@H]2CO,·,·,·,–,·
CCCCCC[N+](=O)[O-],–,·,–,–,–
Cc1cc(/C=C2\C(=O)NC(=O)N(c3ccccc3)C2=O)c(C)n1-c1ccc(C(=O)O)c(Cl)c1,38.1,–,–,–,–
CN1[C@@H](CO)[C@@H]2c3ccccc3NC[C@@H]21,–,–,–,–,–
NN=C1C(Cl)=C(Cl)C(Cl)=C1Cl,97,–,–,·,–
COC(=O)[C@H]1C[C@@H]1[C@H](NP(=O)(c1ccccc1)c1ccccc1)c1ccccc1,–,–,–,–,1.8
CC(C)(C)C(=O)c1cn(CC(=O)NCc2ccco2)c2ccccc12,–,17.0,–,–,–
CCN(CC)C(=O)c1ccc2c(c1)C1C=CCC1C(C(=O)O)N2 (stereo unspecified),39.6,–,–,–,–
